Rows were chosen to be rich in hits. Some 2.4% of all compounds tested hit in one or more screens of this group.
GLP-1R agonist: agonists of human GLP-1 receptor | P43220 | HEK293 GLP-1R CRE-luciferase, luminescence, 4-6 h; cells express a hypersensitive GLP-1R form | Potency, µM (highest dose often 45.6 µM), without a hit: top-dose activation, most hits filed as activators | 0.007% of 380,000 active; further: potency means the concentration at half of the fitted maximal effect; % of control where 0% means no effect
Target sequence (P43220 whole entry, looked up): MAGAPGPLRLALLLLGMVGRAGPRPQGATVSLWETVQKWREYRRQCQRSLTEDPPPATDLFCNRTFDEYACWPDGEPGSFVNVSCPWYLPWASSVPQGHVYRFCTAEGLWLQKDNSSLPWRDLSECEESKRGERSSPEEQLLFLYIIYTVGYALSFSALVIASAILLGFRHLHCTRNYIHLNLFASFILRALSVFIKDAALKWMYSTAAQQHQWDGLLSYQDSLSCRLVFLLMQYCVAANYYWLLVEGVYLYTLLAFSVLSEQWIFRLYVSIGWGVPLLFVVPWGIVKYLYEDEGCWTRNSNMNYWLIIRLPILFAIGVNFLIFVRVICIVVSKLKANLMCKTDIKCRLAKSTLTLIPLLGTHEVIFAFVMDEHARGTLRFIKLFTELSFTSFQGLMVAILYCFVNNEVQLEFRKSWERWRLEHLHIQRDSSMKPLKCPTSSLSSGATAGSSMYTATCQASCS
TRHR enhancer: TRH receptor (human) allosteric enhancement; P34981; TRHR cells, fluo-8 calcium fluorescence, EC20 TRH enhancement; enhancement, % at 2 µM; 0.66% of 360,000 active; in the data active means enhancement above about 30%; further: 0% is about no effect
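TRHR-expressing cells loaded with fluo-8 calcium dye were read kinetically (ex 480/em 530) during compound addition, then stimulated with an EC20 of TRH (10 nM final). Enhancement of the Gq-mediated intracellular calcium response was scored.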
PTHR1 agonist: agonists of human PTHR1 parathyroid hormone receptor. 0.075% of 410,000 active. Potency, µM (titrated, usually from 115 µM), inactives show at the top dose activation, actives largely listed as activators. HEK293 GP2 PTHR1 cells, GloSensor cAMP luminescence, 1 h. Q03431; further: potency means the concentration at half of the fitted maximal effect; nearly all actives have a fitted effect of over 55% in size
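HEK-293-derived GP2 cells expressing PTHR1 and a GloSensor cAMP reporter, 3,000/well, plated overnight, given luciferin plus IBMX (each 0.5 mM as added) for 1 h at 37 °C, then compound for 1 h at 37 °C. Luminescence was read after 15 min at room temperature.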
GLP1R cytotox: cytotoxic in the GLP-1 receptor inverse agonist counter-screen | HEK293 cAMP-luciferase reporter cells, luminescence, 24 h | Potency, µM (doses to about 38.3 µM), for the others: at the highest dose activity change, negative = inhibition, actives largely listed as inhibitors | 0.13% of 410,000 active;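 further: loss of luciferase light is scored as toxicity; potency means the concentration at half of the fitted maximal effect; on the % scale 0 is the no-effect control and ±100 the full control effect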
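Here, cytotoxicity is scored as loss of luminescence. The MLSMR collection was tested on cells seeded in medium containing 10% Nu serum, with a 24 hr compound exposure preceded by 12 hours of culture.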
TRHR ag: activates the human TRH receptor; 0.18% of 360,000 active; activation, % at 2 µM; TRHR cells, calcium flux fluo-8, FDSS agonist mode; P34981; in the data active means activation above about 30%; further: 0% is about no effect
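In this calcium-flux screen, cells bearing human TRHR are dye-loaded with fluo-8, baselined for 10 cycles, then exposed to library compounds; positive kinetic calcium responses during the agonist phase mark hits, with TRH as control.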
GLP-1R inv ag: acts as inverse agonist at human GLP-1 receptor; P43220; HEK293 GLP-1R CRE-luciferase, luminescence, 24 h; GLP-1R form is constitutively active; Potency, µM (series often up to 38.3 µM), for the others: at the top dose activity change, negative = inhibition, actives largely listed as inhibitors; 1.6% of 410,000 active; AID 624417; further: potency means the concentration at half of the fitted maximal effect; on the % scale 0 is the no-effect control and ±100 the full control effect; nearly all actives have a fitted effect of over 55% in size
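qHTS in 1536-well format: reporter HEK293 cells expressing constitutive GLP-1R activity in DMEM + 10% Nu serum, 24 hr with compounds at 37 deg C, luminescence read after 12 min with detection reagent.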
Active calls of the source: *; i = inactive; ? = inconclusive; . = no result shown; [ ] = another dose, or the depositor's remark. Unless noted, the call rests on the fitted dose curve; in most records, active means well fitted curve in the direction sought with a large enough effect; inconclusive means small, poorly fitted or top-dose-only effect, or another doubt; inactive means no such curve, though single readings can be large; an effect the other way counts as inactive or inconclusive.

SMILES	GLP-1R agonist	TRHR enhancer	PTHR1 agonist	GLP1R cytotox	TRHR ag	GLP-1R inv ag
COc1ccc(OC)c(N(CC(=O)NCCSCc2ccco2)S(=O)(=O)c2ccc(OC)c(OC)c2)c1	-1%	-2	i	?	0	-2%
CC1(C(=O)NC2CCN(Cc3ccccc3)CC2)CCN1Cc1ccc(OC(F)(F)F)cc1 (configuration not stated)	-3%	.	-56%	-15%	.	?
CN(C)C1(CNC(=O)C2CCN(S(=O)(=O)c3cc(Cl)ccc3Cl)CC2)CCCCC1	7%	-3	-5%	?	1	10µM*
CCc1cccc(NC(=O)C2CCCN(S(=O)(=O)c3cccs3)C2)c1 (configuration not stated)	18%	-1	-15%	-12%	-2	10µM*
COC(=O)c1ccc(NC(=S)N2CCC(C(N)=O)CC2)cc1	-5%	-3	-23%	-9%	2	6%
O=C(COC(=O)c1ccc(F)cc1)NCC1CCCCC1	-5%	.	-7%	-5%	.	10%
CC(C)C(NC(=O)c1ccc(C(C)(C)C)cc1)C(=O)NC1=NCCS1 (configuration not stated)	-8%	1	-3%	-4%	0	?
CN1/C(=C\C=C(C#N)C#N)C(C)(C)c2ccccc21	0%	4	i	-17%	5	10%
COc1ccc(OC)c(NC(=S)N(CCc2c(C)[nH]c3ccc(C)cc23)Cc2cccs2)c1	-3%	-10	-3%	6%	0	11µM*
COc1cccc(NC(=O)CC2S/C(=N\S(=O)(=O)c3ccccc3)N(c3ccccc3)C2=O)c1 (configuration not stated)	2%	1	-4%	-6%	0	8%
CCCn1nnc(NC(=O)COc2cc(C)ccc2C(C)C)n1	2%	-11	i	-20%	-1	0%
CCCn1nnnc1NC(=O)c1cc(Br)ccc1OC	-3%	30*	i	5%	0	6%
CN1/C(=C\C(=O)Nc2ccc(Cl)cc2)C(C)(C)c2ccccc21	17%	-3	-28%	-26%	0	10µM*
CC1=[N+](C)c2ccc3ccccc3c2C1(C)C	-3%	35*	-21%	-29%	-1	-10%
O=C(COC(=O)c1cc(Cl)nc(Cl)c1)NC1CCCCCC1	0%	.	i	4%	.	-11%
COc1cccc(C(=O)Nc2nc3ccccc3[nH]2)c1	-21%	2	-8%[57.5 µM]	?	0	7.9µM*
CC12CCCCC1C(C(N)=O)C(=O)O2 (configuration not stated)	-5%	.	-11%	77%	.	24%
Cc1ccc(NC(=S)NCc2ccc3[nH]c4c(c3c2)CCCC4)cc1	11%	5	-18%	?	0	13µM*
COc1ccccc1N1CCN(S(=O)(=O)c2cc(C)sc2C)CC1	-5%	2	-16%	7%	0	10µM*
CC1SC(C)C(=O)N(CC(=O)NCc2ccc(F)cc2)C1=O (configuration not stated)	14%	39*	i	-21%	0	12%
CC(C)[C@H](NC(=O)c1ccc([N+](=O)[O-])cc1Cl)C(=O)N1CCN(C/C=C/c2ccccc2)CC1	12%	.	-21%	-5%	.	10µM*
CCCCN1CC(COCc2ccccc2)Oc2cccc(Oc3ccc(F)cc3)c2S1(=O)=O (configuration not stated)	7%	.	-11%	-7%	.	3.5µM*
COc1cc(/C=C/c2ccc3cccc(O)c3n2)cc(Cl)c1OC	22%	7	-21%	?	2	?
Cc1ccc2c(CC(=O)Nc3ccc(S(=O)(=O)N4CCCCC4C)cc3)coc2c1 (configuration not stated)	.	3	i	-6%	2	11µM*
